Test results from PubChem BioAssay AID588590 (National Center for Advancing Translational Sciences (NCATS), 2011).
In all, about 390,000 compounds went through this assay and about 4,000 (1%) were called active. Another 7% or so got no clear call; they are omitted. The call rests on the fitted dose curve; in most records, active means well fitted inhibition curve with a large enough effect; inconclusive means small, poorly fitted or top-dose-only effect, or another doubt; inactive means no such curve, though single readings can be large or run the other way. Only a selection was taken, and actives are over-represented in it overall.

Target: DNA polymerase iota (Homo sapiens) (UniProt Q9UNA4)
Assay: qHTS for Inhibitors of Polymerase Iota
Conditions: Pol iota fluorescent replication assay, 10 min; series mostly up to 115 µM; activity, negative = inhibition: at the top concentration
Procedure, shortened: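 Pol iota at 10 nM preincubated 15 min with compounds at room temperature; reaction started with fluorescent substrate, 50 nM final. Fluorescence read kinetically at 0 and 10 min; buffer-only wells as negative control.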
Potency means the concentration at half of the fitted maximal effect.

Chain of DNA polymerase iota (Homo sapiens) (Q9UNA4 whole entry, looked up): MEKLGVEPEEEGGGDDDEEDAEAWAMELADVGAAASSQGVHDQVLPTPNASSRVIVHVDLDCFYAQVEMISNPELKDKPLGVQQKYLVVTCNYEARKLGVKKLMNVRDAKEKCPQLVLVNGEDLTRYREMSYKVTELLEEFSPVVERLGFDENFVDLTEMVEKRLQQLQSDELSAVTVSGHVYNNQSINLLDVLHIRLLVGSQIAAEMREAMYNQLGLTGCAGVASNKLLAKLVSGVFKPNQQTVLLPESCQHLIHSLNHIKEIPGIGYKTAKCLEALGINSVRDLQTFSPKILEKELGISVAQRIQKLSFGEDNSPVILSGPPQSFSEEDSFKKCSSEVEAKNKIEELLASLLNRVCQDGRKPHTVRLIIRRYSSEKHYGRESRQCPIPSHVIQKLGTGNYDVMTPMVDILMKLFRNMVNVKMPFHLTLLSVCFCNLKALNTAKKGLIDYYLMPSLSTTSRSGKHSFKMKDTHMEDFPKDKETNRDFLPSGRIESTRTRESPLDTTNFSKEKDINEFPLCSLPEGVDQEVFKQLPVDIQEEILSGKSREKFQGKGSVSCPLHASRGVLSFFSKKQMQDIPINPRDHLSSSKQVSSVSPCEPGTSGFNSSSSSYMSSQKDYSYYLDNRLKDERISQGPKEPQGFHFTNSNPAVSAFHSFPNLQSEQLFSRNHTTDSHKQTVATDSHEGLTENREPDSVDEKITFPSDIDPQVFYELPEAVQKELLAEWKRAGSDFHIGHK

activity, negative = inhibition, inactive:
Cc1ccc(Cn2c(CCCNC(=O)C3CCCCC3)nc3ccccc32)cc1 24.5%
Cc1ccccc1NC(=O)CN1C(=O)C(C)(C)c2ccccc21 18.5%
COc1ccc(OC)c(-n2nnc(-c3nc(-c4cc(OC)c(OC)c(OC)c4)no3)c2C)c1 -9.96%
Cc1ccc(CNC(=O)CSC2=Nc3ccccc3C3=NC(C)C(=O)N23)cc1 (configuration not stated) -0.464%
COc1cc2c(cc1OC)C(COc1ccc(F)cc1)N(C(=O)c1ccccc1F)CC2 (configuration not stated) 3.48%
O=C1C[C@H]2C=CCc3cccc(c32)CN1Cc1ccccc1 2.61%
O=C(Nc1ccccc1)c1ccccc1OCc1ccccc1 -18.9%
Cc1ccc(C(=O)CC2(O)C(=O)N(CCc3ccccc3)c3ccc(Br)cc32)cc1 (configuration not stated) 14.1%
CCc1nnc(SCc2nc(-c3cccc(C)c3)oc2C)c2cc3sc(C)cc3n12 11.7%
CCOc1ccc(NC(=O)C/C(C)=N/NC(=O)Cc2cccs2)cc1 16.3%
Cc1c(Cl)cccc1NC(=O)C1CCCN(C(=O)c2cnn(-c3ccccc3)c2-n2cccc2)C1 (configuration not stated) 27.3%
CC1CCN(c2ccc([N+](=O)[O-])cc2C(N)=O)CC1 0.643%
CCN(C(=O)COC(=O)CCOc1cccc(C)c1)c1c(N)n(Cc2ccccc2)c(=O)[nH]c1=O 22.8%
CN(Cc1ccccc1)C(=O)c1cc2c(=O)n(C)c3ccccc3c2s1 -0.232%
COc1cccc(CNC(=O)CSc2c3c(nc4cc(Cl)ccc24)CCCC3)c1 25.5%
CC(C)(C)n1ncc2c(=O)n(Cc3c(Cl)cccc3Br)cnc21 23.4%
O=C(Cc1ccc([N+](=O)[O-])cc1)N/N=C/c1ccco1 111%
CCOC(=O)CSC1=Nc2ccccc2C2=NC(CCC(=O)NCc3ccc(F)cc3)C(=O)N12 (configuration not stated) 0.348%
Cc1cccc(CN2Cc3cccc4c3[C@H](C=CC4)CC2=S)c1 31.4%
O=C(Nc1ccc2oc(-c3ccc(O)c(Br)c3)nc2c1)c1cc2ccccc2o1 25%
Cn1c(SCC(=O)N2CCCc3ccccc32)ncc(C(=O)Nc2ccc(F)cc2)c1=O 17.9%
COC(=O)c1ccc(C(NC(=O)OCc2ccccc2)/C(C)=C/[C@@H](C)C(=O)NCc2ccc(OC)c(OC)c2)cc1 (some centres not stated) 3.74%

Potency, active:
O=C(N/N=C/c1ccco1)c1ccc(C(=O)N/N=C/c2ccco2)o1 50.1 µM
CC(C)C1N=C2c3ccccc3N=C(SCC(=O)c3ccc(O)c(O)c3)N2C1=O (configuration not stated) 1.41 µM
O=C(COC(=O)c1cnc(Cl)c(Cl)c1)NCc1ccco1 17.8 µM
O=C(CSc1nc2ccccc2c(=O)[nH]1)Nc1nc(-c2ccc(Br)cc2)cs1 6.31 µM
CN(c1ccccc1)S(=O)(=O)c1ccc(Cl)c(C(=O)OCC(=O)NCc2ccco2)c1 44.7 µM
